# Results: PubChem BioAssay AID1159580 (chemical genetic matrix, 2015)
# Hit rate of the full screen: of about 5,500 compounds, about 2,000 (36%) were called active. Roughly 18% stayed inconclusive and do not appear here. This is one part of the list. Unmarked numbers belong to inactive results. No stated cut-off is given here; in the data, active means normalized growth mostly below about 0.91 (no sharp cut-off); inconclusive means no clear call, values can overlap the other calls; inactive means mostly above about 0.92.
# Assay: chemical genetic growth profiling, strain panel (AID 1159580);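 further: tested at 20 µM; growth read once vehicle control cultures reached saturation at 30 °C; 1 = growth at the plate median or of vehicle wells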
# Settings: S. cerevisiae deletion strains, growth OD
smiles,measurement,setting,value
COc1ccc2c(c1)CCC1C2CC[C@@]2(C)C1CC[C@@H]2NCCCCCCN1C(=O)C=CC1=O (stereo partly drawn),normalized growth,"locus YAL013W, strain DEP1, stronger effect = lower value",0.989
same,normalized growth,"locus YAL040C, strain CLN3, stronger effect = lower value",0.444 (active)
same,normalized growth,"locus YCL061C, strain MRC1 (second series), stronger effect = lower value",0.998
same,normalized growth,"locus YDR150W, strain NUM1, stronger effect = lower value",0.976
same,normalized growth,"locus YDR363W, strain ESC2, stronger effect = lower value",0.988
same,normalized growth,"locus YER002W, strain NOP16, stronger effect = lower value",0.843 (active)
same,normalized growth,"locus YJR075W, strain HOC1, stronger effect = lower value",0.997
same,normalized growth,"locus YMR307W, strain GAS1, stronger effect = lower value",0.93
same,normalized growth,"locus YNL197C, strain WHI3, stronger effect = lower value",1.07
same,normalized growth,"locus YNL224C, strain SQS1, stronger effect = lower value",0.256 (active)
same,normalized growth,"locus YNL322C, strain KRE1, stronger effect = lower value",0.984
same,normalized growth,"locus YOR083W, strain WHI5 (second series), stronger effect = lower value",1.02
same,normalized growth,"locus YPL241C, strain CIN2, stronger effect = lower value",0.993
